Measured values published in PubChem BioAssay AID624331 (National Center for Advancing Translational Sciences (NCATS), 2012).
Results filed as inconclusive are left out. Activity calls are given as the source filed them. Calls come from the whole dose curve; as a rule, active = well fitted activation curve with a large enough effect; inconclusive = small, poorly fitted or top-dose-only effect; inactive = no such curve, though single readings can be large or run the other way.

Assay: qHTS assay for re-activators of p53 using a Luc reporter: Hit Validation with no p53 Expressed; for activity change, positive = activation: 0% is about no effect
Details: p53-null cells, luciferase reporter counter-screen; series mostly up to 46.1 µM; activity change, positive = activation: at the top concentration
Procedure, shortened: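 Counter-screen of primary hits in a cell line not transfected with p53, in Opti-MEM with 10% FBS; compounds at several concentrations (10 mM stock, 1:5; top 46.1 µM in well), 24 h at 37 deg C, 5% CO2. Luminescence read after 10 min with Amplite reagent.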
Potency is the fitted concentration of half-maximal effect.

| Compound | activity change, positive = activation | Potency |
| --- | --- | --- |
| CSCCC(NC(=O)c1ccc(Cl)cc1Cl)C(=O)N1CC(C)OC(C)C1 (centres undefined) | -16.4% (inactive) | – |
| COc1ccc(N2CCN(CC(=O)Nc3ccc(C)cc3)CC2)cc1 | -7.99% (inactive) | – |
| O=C(/C=C/c1ccccc1)NC1CCSC1=O (centres undefined) | – | 16.4 µM (active) |
| Cc1cc(C)nc(SCC(=O)OCC(=O)Nc2nc3ccccc3s2)n1 | 93.7% (inactive) | – |
| O=C(Nc1cccc(N=Cc2cc(Cl)cc(Br)c2O)c1)c1ccco1 | -26% (inactive) | – |
| N#CC1=C(N)N2C(=C(C#N)C13CCCCC3)SC1CCCCC12O (centres undefined) | -19.8% (inactive) | – |
| COc1cc(NC(=O)C(C)C)ccc1NC(=O)c1ccco1 | -0.602% (inactive) | – |
| CN1CCN(C2=C(Cl)C(=O)N(Cc3ccccc3)C2=O)CC1 | -21.3% (inactive) | – |
| O=C(CSc1nnc(-c2ccc(F)cc2)c2ccccc12)Nc1ccccc1 | -15.3% (inactive) | – |
| CC(=O)Nc1cccc(C(=O)N/N=C/c2ccccc2F)c1 | 92.9% (inactive) | – |
| C=CCn1c(SCC(=O)Nc2ccc(-c3nc4ccc(C)cc4s3)cc2)nnc1-c1ccccc1 | 2.23% (inactive) | – |
| Cc1ccc(-c2noc(CN3CCC(C(N)=O)CC3)n2)cc1 | 58.6% (inactive) | – |
| O=C(NNC1=C(C(=O)C(F)(F)F)CCC1)c1cccc(O)c1 | -60.1% (inactive) | – |
| Cc1cccc(-n2c(C)cc(C(=O)NC3CCCCC3)c2C)c1 | 47.2% (inactive) | – |
| O=C(/C=C/c1ccc([N+](=O)[O-])s1)N1CCCCC1 | 156% (inactive) | – |
| CCOc1cc(S(=O)(=O)NC2CCCCCC2)ccc1F | 35.2% (inactive) | – |
| CCc1ccc(-n2cc(-c3ccc([N+](=O)[O-])cc3)[nH]c2=S)cc1 | 56.6% (inactive) | – |
| Cc1ccccc1CSc1ncc(C#N)c(N)n1 | 8.99% (inactive) | – |
| CC(C)C(=O)OCC(=O)Nc1ccc(N=Nc2ccccc2)cc1 | 34.9% (inactive) | – |
| C=CCn1c(C)cc(C(=O)CSc2nc3ccccc3o2)c1C | 18.2% (inactive) | – |

| Compound | activity change, positive = activation | Potency |
| --- | --- | --- |
| O=C(Nc1ccc(Cl)cc1)Nc1nnc(SCc2ccccc2)s1 | -21.5% (inactive) | – |
| COc1ccc(C2=NN(C(C#N)c3ccc(OC)cc3)C(c3ccccc3)C2)cc1 (centres undefined) | -12.3% (inactive) | – |
| Cc1ccc(/C=C(\C#N)C(=O)NCC2CCCO2)o1 (centres undefined) | -20.6% (inactive) | – |
| CC(=O)c1c(C)[nH]c(C(=O)OCC(=O)c2ccc(C)s2)c1C | -28.2% (inactive) | – |
| COCCSc1nnc(NC(=O)CCS(=O)(=O)c2ccccc2)s1 | -5.66% (inactive) | – |
| CN(C)C(=O)c1ccc2c(c1[N+](=O)[O-])C(=O)c1ccccc1C2=O | 80.8% (inactive) | – |
| CC1CCCC(C)N1C(=O)CSc1nnc(-c2cccs2)o1 (centres undefined) | 52.8% (inactive) | – |
| O=C(Nc1ccc2c(c1)OCO2)c1cc(Cl)ccn1 | -33% (inactive) | – |
| c1ccc(-c2nnc(-c3ccccn3)nc2NC2CCCCC2)cc1 | -7.46% (inactive) | – |
| Cc1cccc(NC(=O)c2ccccn2)c1C | 32.6% (inactive) | – |
| COc1ccccc1C(=O)NNC(=O)c1cccc(F)c1 | 15% (inactive) | – |
| Cc1nnc(SCC(=O)N2CCOCC2)c2ccccc12 | 2.29% (inactive) | – |
| Cc1cccc(NC(=O)/C=C/c2ccc(Cl)cc2)n1 | -19.5% (inactive) | – |
| Cc1ccc(C(=O)Nc2nnc(SCC(=O)N3CCCc4ccccc43)s2)cc1 | -62.4% (inactive) | – |
| c1ccc(-c2cn3nc(-c4ccccc4)cnc3n2)cc1 | 50.2% (inactive) | – |
| O=C(NC(=S)NCCc1ccccc1)C1CCCCC1 | -17% (inactive) | – |
| O=C(NC(=S)Nc1ccccc1Br)C1CCCCC1 | 28% (inactive) | – |
| Cc1nc2ccccc2nc(C)c1=NOCc1ccccc1Cl | -25.3% (inactive) | – |
| Cc1csc(NC(=O)/C=C/c2ccco2)n1 | 21.2% (inactive) | – |
